Source: PubChem BioAssay (National Center for Advancing Translational Sciences (NCATS))
CHX counter: counter-screen for Shiga toxin inhibitors: cycloheximide protein synthesis inhibition; cell reporter, cycloheximide protein synthesis inhibition counterscreen; max response, %; 300,000 tested, 12% active; in the data active means max response mostly above about 13%, no sharp cut-off; inactive means mostly below about 14%; further: read at 38.3 µM for the half of the compounds with a filed dose
SARS PLpro yeast: blocks SARS-CoV papain-like protease in a yeast assay | S. cerevisiae expressing SARS-CoV PLpro, growth rescue | Potency, µM (highest dose often 32.9 µM), usual class: activators | 330,000 tested, 0.19% active | AID 485353; calls by dose curve; further: nearly all actives have a fitted effect of over 55% in size
Pf growth 96h: inhibits malaria parasite growth, 96 h; P. falciparum luciferase reporter growth, 96 h; Potency, µM (highest dose often 28.7 µM), most hits filed as inhibitors; 320,000 tested, 6.9% active; AID 504834
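Two parasite generations (96 h, 37 C, 5% CO2) of compound exposure in infected erythrocytes (0.05% parasitemia, 2% hematocrit). Luciferase-reporter P. falciparum; decreased luminescence indicates inhibited growth, aimed at apicoplast-acting delayed death.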
AMA1 RON2 block: AMA1-RON2 (P. falciparum) interaction inhibition | AlphaScreen AMA1-biotinylated RON2 peptide binding | Potency, µM (series often up to 58.2 µM), most hits filed as inhibitors | 360,000 tested, 0.2% active | AID 720542; further: nearly all actives have a fitted effect of over 45% in size
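AMA1 (3D7) with his tag at 25 nM final met compounds first, then biotinylated RON2 peptide at 25 nM; detection used donor plus acceptor beads, 10 µg/mL apiece, read by AlphaScreen after 30 min at room temperature.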
Pf growth 48h: P. falciparum growth inhibition at 48 hours (one generation) | Potency, µM (highest dose often 28.7 µM), actives largely listed as inhibitors | AID 504832 | 310,000 tested, 5.9% active | P. falciparum luciferase growth in erythrocytes, 48 h
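Luciferase-expressing P. falciparum in infected erythrocytes (2% hematocrit, 0.1% parasitemia final) in RPMI 1640/0.5% Albumax were exposed to compound for 48 hours at 37 C, 5% CO2; growth read as luminescence.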
Shiga toxin inh: Shiga toxin inhibition. Vero cells, Shiga toxin protein synthesis inhibition reporter. inhibition, % at 38.7 µM. 290,000 tested, 9.2% active. AID 2315; in the data active means inhibition mostly above about 28%, no sharp cut-off; inactive means mostly below about 43%
Each line names hits and unclear results; the compound was inactive in the other large screens. Shown are actives, neighbours in structure and some others; about 19% of the full set was active somewhere. Unless noted, the call rests on the fitted dose curve; in most records, active means well fitted curve in the direction sought with a large enough effect; inconclusive means small, poorly fitted or top-dose-only effect, or another doubt; inactive means no such curve, though single readings can be large; an effect the other way counts as inactive or inconclusive.

COc1ccc(NC(=O)CN2C(=O)NC(C)(c3ccc(C)cc3)C2=O)c([N+](=O)[O-])c1 (stereo not drawn)	none
Cc1ccc(-c2cc(C(=O)N/N=C/c3cccnc3)c3ccccc3n2)cc1C	none (no result: CHX counter, SARS PLpro yeast, Pf growth 96h, Pf growth 48h, Shiga toxin inh)
CCOC(=O)c1c(C)[nH]c(C(=O)COC(=O)c2cc(C)oc2C)c1C	none (no result: CHX counter, Shiga toxin inh)
COc1ccc(C(=O)NNC(=O)C2CC=CCC2)cc1 (stereo not drawn)	CHX counter 25, Pf growth 96h 2.3µM, Shiga toxin inh 43
CCOC(CCNC(=O)CCC(=O)Nc1ccc2nc(N3CCN(C)CC3)cc(C)c2c1)OCC	Pf growth 96h inconclusive
COc1ccc(N2CCC(CNC(=S)Nc3cccc(C)c3)C2)cc1 (stereo not drawn)	AMA1 RON2 block inconclusive, Pf growth 48h 13µM
COc1ccc(-n2c(/C=C/c3ccc(O)c(O)c3)nc3ccccc3c2=O)cc1	Pf growth 96h 2.33µM, Pf growth 48h 5.22µM
CCN1CCN(c2cc(-c3ccccc3)nc3cc(-c4cccc(F)c4)nn23)CC1	Pf growth 96h 12µM, Pf growth 48h inconclusive
O=Cc1ccc(OCC(=O)Nc2ccccc2C(F)(F)F)cc1	CHX counter 25
COC(=O)[C@@]1(Cc2ccc(F)cc2)[C@H]2c3cc(C(=O)N(C)C)n(Cc4ccc(OC(F)(F)F)cc4)c3C[C@H]2CN1C(=O)c1ccccc1	Pf growth 96h 2.3µM, Pf growth 48h 1.9µM (no result: AMA1 RON2 block)
CC(C)Oc1ccc(C2CCC(=O)NC2=O)cc1 (stereo not drawn)	none
CN(CC(=O)Nc1cccc(F)c1)C(=O)c1ccccc1Cc1ccccc1	Pf growth 96h inconclusive, Pf growth 48h inconclusive (no result: CHX counter, Shiga toxin inh)
Nc1[nH]ncc1-c1ccccc1	none
CCN(CC(=O)Nc1ccc2c(c1)OCCO2)S(=O)(=O)c1ccc(F)cc1	none
O=C(N/N=C/c1ccc(-c2ccccc2Cl)o1)c1ccccc1	CHX counter 31.6, Pf growth 48h inconclusive, Shiga toxin inh 68.6
CCOC(=O)N1CCN(Cc2ccc3c(c2)OCO3)CC1	Pf growth 96h inconclusive
O=C(NNC(=O)C1CC=CCC1)c1ccccc1Cl (stereo not drawn)	CHX counter 20
COc1ccc(S(=O)(=O)N2CCCC2)cc1C(=O)N1CCCCC1	none
CCc1nc2ccc(C(=O)NCc3ccc4c(c3)OCO4)cn2c1N(C)C(=O)Cc1ccccc1	none (no result: CHX counter, SARS PLpro yeast, Pf growth 96h, Pf growth 48h, Shiga toxin inh)
CCOC(=O)[C@@H](N)CS	none (no result: CHX counter, SARS PLpro yeast, AMA1 RON2 block, Shiga toxin inh)
CC12CC3CC(C)(C1)CC(C(=O)Nc1nncs1)(C3)C2	none
Cc1ccc(-c2cc3nc(-c4ccccc4)cc(N)n3n2)cc1	CHX counter 38, Pf growth 48h inconclusive, Shiga toxin inh 82
Cc1cccc(N2CSC3=C(C#N)C(c4ccc(C)o4)CC(=O)N3C2)c1 (stereo not drawn)	CHX counter 11.3, Pf growth 96h 10.4µM (no result: AMA1 RON2 block)
COc1ccc(CN(C(=O)Cc2c[nH]c3ccccc23)C(C(=O)NC2CCCCC2)c2ccc(C)o2)cc1 (stereo not drawn)	Pf growth 96h 5.2µM, Pf growth 48h 5.2µM
O=C(COc1ccccc1)NCC(=O)NC1=NCCS1	none
CCCCn1c(N)c(N(CCC(C)C)C(=O)c2oc3ccc(OCC)cc3c2C)c(=O)[nH]c1=O	Pf growth 96h inconclusive, Pf growth 48h inconclusive (no result: CHX counter, Shiga toxin inh)
O=C(Nc1c[nH]c2c(Cl)cccc2c1=O)N1CCN(c2ccccn2)CC1	CHX counter 15.6, Pf growth 96h inconclusive
CCn1c(C)nc2cc(-c3nnc(-c4c(-c5ccccc5)noc4C)o3)ccc21	Pf growth 48h 9.3µM
CCCCc1ccc(NC(=O)CSc2nc(=O)n(CCCN3CCOCC3)c3c2CCC3)cc1	Pf growth 96h inconclusive, Pf growth 48h inconclusive (no result: CHX counter, Shiga toxin inh)
COc1ccc(-n2c(-c3ccc(Br)cc3)c[n+]3c2SC(C)C3)cc1 (stereo not drawn)	Pf growth 96h inconclusive, Pf growth 48h 0.329µM
O=C(Cc1cnc2ncnn2c1)N1CCc2c([nH]c3ccccc23)C1c1ccccc1F (stereo not drawn)	none
c1ccc(OCc2cc(-c3ccccc3)no2)cc1	CHX counter 53, Shiga toxin inh 76
Cc1ccc(O)c(N/C=C/C(=O)c2ccc(F)cc2)c1	CHX counter 42.9, Pf growth 96h inconclusive, Shiga toxin inh 129.4
CC(C)c1ccc(NC(=O)CSc2nc3ccccc3nc2N2CCCC2)cc1	SARS PLpro yeast inconclusive, Pf growth 48h inconclusive, Shiga toxin inh 16
O=C(CSc1nnnn1C1CCCC1)Nc1ccccc1N1CCOCC1	none
COC(=O)c1ccc2c(=O)n(C3CCCCC3)c(SCC#N)nc2c1	Shiga toxin inh 71
CCc1cc2c(=O)c(-c3cnn(-c4ccccc4)c3)coc2c(CN2CCOCC2)c1O	Pf growth 96h inconclusive, Pf growth 48h inconclusive
Cc1ccc(-c2cc(N)n3nc(-c4ccc(C)cc4)cc3n2)cc1	none
CCOC(=O)c1c(NC(=O)COC(=O)CNC(=O)c2ccc(Cl)cc2Cl)sc(C(=O)N(C)C)c1C	none (no result: CHX counter, Shiga toxin inh)
O=C(c1cccc(S(=O)(=O)N2CCCCC2)c1)N1CCN(S(=O)(=O)c2ccc(F)cc2)CC1	Pf growth 96h 9.3µM (no result: Pf growth 48h)
Cc1ccc(C(=O)/C=C/Nc2ccccn2)cc1	none (no result: CHX counter, SARS PLpro yeast, Pf growth 96h, Pf growth 48h, Shiga toxin inh)
O=C(Nc1ccc(S(=O)(=O)N2CCCC2)cc1)c1ccc(CN2CCOCC2)cc1	Pf growth 48h inconclusive
Cc1cc(C)nc(N2Cc3ccccc3C2=N)n1	Pf growth 96h inconclusive, Pf growth 48h 14.7µM
CC[C@H](C)[C@H](NC(=O)[C@H](CC(=O)O)NC(=O)[C@H](CC(C)C)NC(=O)[C@H](Cc1cnc[nH]1)NC(=O)[C@H](C)NC(=O)[C@H](Cc1ccccc1)NC(=O)[C@H](Cc1ccc(O)cc1)NC(=O)[C@@H](NC(=O)[C@H](C)NC(=O)[C@H](CCC(=O)O)NC(=O)[C@H](CCCCN)NC(=O)[C@H](CC(=O)O)NC(=O)[C@H](CCSC)NC(=O)[C@H](CC(C)C)NC(C)=O)C(C)C)C(=O)N[C@H](C(=O)N[C@@H](Cc1c[nH]c2ccccc12)C(=O)O)[C@@H](C)CC	none (no result: SARS PLpro yeast, Pf growth 96h, AMA1 RON2 block, Pf growth 48h)
N#Cc1cc[n+](CC(=O)c2ccc(NC(=O)c3ccccc3)cc2)cc1	Pf growth 96h 3.3µM, AMA1 RON2 block inconclusive, Pf growth 48h 4.1µM
CCCCn1c(C)c(C(=O)O)c2cc(OC)ccc21	none
COc1ccc(N2CCN(c3ccc(NC(=O)NN)cc3)CC2)cc1	Pf growth 96h 12µM (no result: Shiga toxin inh)
CCOC(=O)c1nc(NNC(=O)c2ccc([N+](=O)[O-])cc2)sc1C	Pf growth 96h 3.29µM, Pf growth 48h inconclusive
COc1ccccc1/C=C/c1onc(C)c1S(=O)(=O)N1CCC(C(=O)NC(C)C)CC1	SARS PLpro yeast inconclusive, Pf growth 96h inconclusive, Pf growth 48h inconclusive
